Bcl-xL primary: Bcl-xL (human) inhibition. Q07817. AID 2129. 320,000 tested, 0.7% active. inhibition, % at 10.9 µM. GST-Bcl-xL / FITC-Bim BH3 peptide fluorescence polarization;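 active = inhibition above the mean of all tested compounds plus 3 SD, cutoff set per campaign, cut at about 30% in these data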;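 note: inhibitors lower millipolarization by displacing the labeled peptide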
GLD-1 TGE inh: GLD-1-TGE RNA interaction inhibition (C. elegans) | Q17339 | purified GLD-1 + fluorescein TGE RNA, fluorescence polarization | inhibition, % at 5.96 µM | 320,000 tested, 0.44% active | AID 2280;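 active = percent inhibition above a per-plate cutoff, the plate mean of test compounds plus 3 SD, cut at about 30% in these data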
MEX-5 binding: C. elegans MEX-5 TCR-2 RNA binding activity; activity score (negative = inhibition of binding), % at 10 µM; Q9XUB2; 300,000 tested, 0.38% active; AID 1832; MEX-5/FITC-TCR2 RNA binding, fluorescence polarization; active compounds read low;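 active = inhibition past about -25% in most replicates, and total fluorescence under double the plate's negative control median, limit read from the data; inconclusive = replicates evenly split on the limit, or fluorescence at least double controls; inactive = too little inhibition in most replicates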
eLon inh: E. coli protease La inhibition | P0A9M0 | purified E. coli Lon protease, fluorescence polarization | inhibition, % at 7.94 µM | 360,000 tested, 0.42% active; in the data active = inhibition above about 13%, passing the limit was not always enough
MCL1-BIM inh: disrupts human MCL1 binding to BIM-BH3 peptide | Q07820 | GST-MCL1 / FITC-Bim-BH3 fluorescence polarization | inhibition, % at 10.9 µM | 320,000 tested, 0.68% active;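 active = inhibition above the mean inhibition of all tested compounds plus 3 SD, set per campaign, cut at about 40% in these data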;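 note: higher means more loss of mP so more displacement of Bim peptide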
EBV gp42 block: blocks Epstein-Barr virus glycoprotein 42 binding; inhibition, % (tested at 21.74 µM); Fluorescence polarization binding assay, mP read-out; 220,000 tested, 0.42% active; AID 1085; in the data active = inhibition above about 50%
Each line names hits and unclear results; the compound was inactive in the other large screens. Only some compounds are listed: those with a hit (about 1.5% of all), similar ones and a draw of the others.

CC(C)(C)NC(=S)/N=C(\N)N[N+](=O)[O-]	none
CCc1nnc(NS(=O)(=O)c2ccc(N=Cc3c(O)n(-c4ccc(Cl)cc4)c(=O)[nH]c3=O)cc2)s1	MEX-5 binding -27.9
Cc1nn(Cc2c(Cl)cccc2Cl)c(Cl)c1C(=O)O	none
O=C(O)Cn1cc(/C=C2\C(=O)NC(=O)N(c3ccc(F)cc3)C2=O)c2ccccc21	MEX-5 binding -42.2 (no result: Bcl-xL primary, GLD-1 TGE inh, eLon inh, MCL1-BIM inh, EBV gp42 block)
O=C1NC(=O)N(Cc2ccc(F)cc2)C(=O)/C1=C\c1ccc(N2CCCC2)cc1	none
COCCNC(=O)Cn1cc(/C=C2\C(=O)NC(=O)N(c3cccc(C)c3C)C2=O)c2ccccc21	MEX-5 binding inconclusive (no result: EBV gp42 block)
N#CCC(=O)NN1Cc2ccccc2C1=N	Bcl-xL primary 75.1
Cn1cccc1/C=C1\C(=O)NC(=O)N(Cc2ccccc2Cl)C1=O	EBV gp42 block 57.8 (no result: Bcl-xL primary, GLD-1 TGE inh, MEX-5 binding, MCL1-BIM inh)
COC(=O)C1=C(c2cccc(OCc3ccccc3)c2)C[C@@H]2CC[C@H]1N2C(=O)NCc1ccc(N(C)C)cc1	none (no result: MEX-5 binding, EBV gp42 block)
Cc1ccccc1NC(=NCCCN1CC1)Nc1ccccc1C	none (no result: Bcl-xL primary, GLD-1 TGE inh, MEX-5 binding, MCL1-BIM inh, EBV gp42 block)
CCC1([N+](=O)[O-])COP(=O)(NCc2cccnc2)OC1 (centres undefined)	none (no result: Bcl-xL primary, GLD-1 TGE inh, MEX-5 binding, MCL1-BIM inh, EBV gp42 block)
O=C1NC(=S)N(c2ccc(F)cc2)C(=O)/C1=C/c1ccccc1O	none (no result: EBV gp42 block)
COCCNC(=O)Cn1cc(/C=C2\C(=O)NC(=O)N(c3ccccc3F)C2=O)c2ccccc21	MEX-5 binding -86.3 (no result: EBV gp42 block)
Cc1ccc(N2C(=O)NC(=O)/C(=C\c3ccc([N+](=O)[O-])o3)C2=O)cc1	MEX-5 binding -67.8 (no result: eLon inh)
CN(C)c1ccc(/C=C/C=C/c2sc3ccccc3[n+]2C)cc1	none
CCCc1nnc(NC(=O)CCC(=O)N2CCC3(CC2)OCCO3)s1	Bcl-xL primary 54.5, MCL1-BIM inh 43.7
O=C1c2ccccc2-n2nnc(-c3ccccc3)c2C2c3ccccc3CCN12 (centres undefined)	none (no result: Bcl-xL primary, GLD-1 TGE inh, MEX-5 binding, MCL1-BIM inh, EBV gp42 block)
COc1cc(OC)c([C@H]2C=C(C)[C@H]3C[C@@H]2C3(C)C)c(OC)c1	none (no result: EBV gp42 block)
COc1ccc(N=C2SCCCN2C)cc1	none
CC(C)C(O)(C(=O)OCC1=CCN2CCC(O)C12)C(C)O (centres undefined)	none (no result: Bcl-xL primary, GLD-1 TGE inh, MEX-5 binding, MCL1-BIM inh, EBV gp42 block)
CC[n+]1c(/C=C/C=C/c2ccc(N(C)C)cc2)sc2ccccc21	MEX-5 binding -28.5
COc1ccc(N2C(=O)NC(=O)/C(=C\c3cn(C)c4ccccc34)C2=O)cc1	Bcl-xL primary 34.4, MEX-5 binding -38.8 (no result: EBV gp42 block)
Cc1nc2ccccc2c(=O)n1-c1cccc(O)c1	none
COc1ccc(N2C(=O)NC(=O)/C(=C\c3cn(CC(=O)N4CCOCC4)c4ccccc34)C2=O)c(OC)c1	none (no result: EBV gp42 block)
CCOC(=O)c1cc(CC)sc1/N=C/c1c(O)[nH]c(=S)[nH]c1=O	MEX-5 binding -28.7
Cc1ccc(N2C(=O)NC(=O)/C(=C\c3ccc(N4CCOCC4)cc3)C2=O)cc1	none
NC(=O)Cn1cc(C=C2C(=O)NC(=O)NC2=O)c2ccccc21	MEX-5 binding -74.3 (no result: Bcl-xL primary, GLD-1 TGE inh, MCL1-BIM inh, EBV gp42 block)
CC(C)Cc1nnc(NC(=O)CCC(=O)N2CCC3(CC2)OCCO3)s1	none
CCOc1cc(/C=C2/C(=O)NC(=O)N(c3ccc(CC)cc3)C2=O)ccc1OC(=O)c1cccs1	none
CCN(CC)CCN/N=C(\C)c1c(O)[nH]c(=O)[nH]c1=O	none
CNS(=O)(=O)c1ccc(N=Cc2c(O)n(-c3ccc(C)cc3)c(=O)[nH]c2=O)cc1	none
COC(=O)Cn1cc(/C=C2\C(=O)NC(=O)N(c3ccc(OC)cc3)C2=O)c2ccccc21	MEX-5 binding -53.8 (no result: EBV gp42 block)
O=S(=O)(c1cc(Cl)cc(Cl)c1)N1Cc2cc(N3CCOCC3)ccc2-n2nncc2C1	none (no result: Bcl-xL primary, GLD-1 TGE inh, MEX-5 binding, MCL1-BIM inh, EBV gp42 block)
Cn1cccc1/C=C1\C(=O)NC(=O)N(CCC2=CCCCC2)C1=O	MEX-5 binding -37.1 (no result: Bcl-xL primary, GLD-1 TGE inh, MCL1-BIM inh)
N#CC(C#N)=Cc1ccc(N2CCOCC2)cc1	MEX-5 binding -27.3
CC(C)(C)C(=O)O[C@H]1CC[C@@]2(C)C(=CC(=O)C3C2CC[C@]2(C)C(=O)[C@H](O)CC32)C1 (some centres undefined)	none (no result: Bcl-xL primary, MEX-5 binding, MCL1-BIM inh, EBV gp42 block)
c1ccc(P(c2ccccn2)c2ccccn2)cc1	none
CN1C(=O)C(=Cc2ccc(N3CCCCCC3)cc2)C(=O)N(C)C1=O	EBV gp42 block 84.0
CSc1ccc(C(=O)C2CCCN(Cc3cnc(SC)nc3)C2)cc1 (centres undefined)	none
COC(=O)Cn1cc(C=C2C(=O)NC(=O)NC2=O)c2ccccc21	MEX-5 binding -27.1 (no result: EBV gp42 block)

Assay outcomes deposited in PubChem BioAssay by several laboratories.
